From PubChem BioAssay (Tox21)
Inconclusive results are not listed. Calls of active or inactive are those of the source. The call rests on the fitted dose curve; in most records, active means well fitted curve in the direction sought with a large enough effect in the repeat runs; inconclusive means weak or mixed curves; inactive means no such curve, though single readings can be large; an effect the other way counts as inactive or inconclusive.

molecular target: Cytochrome P450 2C9 (Homo sapiens) (UniProt P11712); experiment: Cytochrome P450 Family 2 Subfamily C Member 9 (CYP2C9) small molecule antagonists: luciferase reporter qHTS assay (AID 1671198); conditions: P450-Glo CYP2C9 enzyme assay, luciferin luminescence; series mostly up to 115 µM; activity change, negative = inhibition: at the top concentration; further: potency means the concentration at half of the fitted maximal effect
Sequence (P11712 whole entry, looked up): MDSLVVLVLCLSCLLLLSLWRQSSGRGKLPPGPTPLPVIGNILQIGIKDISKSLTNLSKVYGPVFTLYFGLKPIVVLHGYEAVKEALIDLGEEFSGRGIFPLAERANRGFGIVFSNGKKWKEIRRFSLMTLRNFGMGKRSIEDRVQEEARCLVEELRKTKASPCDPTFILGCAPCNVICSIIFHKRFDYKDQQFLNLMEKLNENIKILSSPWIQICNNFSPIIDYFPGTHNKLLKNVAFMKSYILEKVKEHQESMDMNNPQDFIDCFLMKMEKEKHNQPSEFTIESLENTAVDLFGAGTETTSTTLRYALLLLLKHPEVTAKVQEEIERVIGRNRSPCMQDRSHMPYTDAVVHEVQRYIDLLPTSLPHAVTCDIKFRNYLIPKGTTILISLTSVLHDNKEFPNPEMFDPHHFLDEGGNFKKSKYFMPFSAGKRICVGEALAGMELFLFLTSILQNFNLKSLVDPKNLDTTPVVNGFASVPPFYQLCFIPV
In short: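 Enzyme-substrate mix preincubated with compound 10 min at room temperature; reaction started with NADPH regeneration solution, 1 h 37C. Luminescent luciferin product read after 20 min detection reagent.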
Further: nearly all actives have a fitted effect of over 50% in size.
On the % scale 0 is the no-effect control and ±100 the full control effect.

SMILES | activity change, negative = inhibition | Potency
CCCCOCCOC(=O)COc1nc(Cl)c(Cl)cc1Cl | 4.91% (inactive) | 
COc1ccc(OC)c(Cl)c1 | -14.6% (inactive) | 
CCCCCCN | -0.626% (inactive) | 
CCOC(=O)CC(=O)c1ccccc1 |  | 35.6 µM (active)
CCCC/C=C/C=C\C=O | -70.8% (inactive) | 
O=C1c2ccccc2C(=O)N1CCl | 2.87% (inactive) | 
CC(=O)NCc1c(I)c(NC(C)=O)c(I)c(C(=O)O)c1I | -2.95% [at 53 µM] (inactive) | 
CCC(C)NC(N)=O (stereo not drawn) | -6.43% (inactive) | 
OC[C@H](Cc1cccc(O)c1)[C@H](CO)Cc1cccc(O)c1 |  | 23 µM (active)
O=C(O)c1cc(Br)c(O)c(Br)c1 |  | 71 µM (active)
O=S(=O)(O)CCN1CCN(CCO)CC1 | -9% (inactive) | 
C=C(C)C(=O)OCC(C)(C)COC(=O)C(=C)C | -27.6% (inactive) | 

molecular target: Cytochrome P450 1A2 (Homo sapiens) (UniProt P05177); experiment: Cytochrome P450 Family 1 Subfamily A Member 2 (CYP1A2) small molecule antagonists: luciferase reporter qHTS assay (AID 1671199); conditions: P450-Glo CYP1A2 enzyme, luciferin luminescence, 1 h; series mostly up to 53 µM; activity change, negative = inhibition: at the top concentration; further: potency means the concentration at half of the fitted maximal effect
Sequence (P05177 whole entry, looked up): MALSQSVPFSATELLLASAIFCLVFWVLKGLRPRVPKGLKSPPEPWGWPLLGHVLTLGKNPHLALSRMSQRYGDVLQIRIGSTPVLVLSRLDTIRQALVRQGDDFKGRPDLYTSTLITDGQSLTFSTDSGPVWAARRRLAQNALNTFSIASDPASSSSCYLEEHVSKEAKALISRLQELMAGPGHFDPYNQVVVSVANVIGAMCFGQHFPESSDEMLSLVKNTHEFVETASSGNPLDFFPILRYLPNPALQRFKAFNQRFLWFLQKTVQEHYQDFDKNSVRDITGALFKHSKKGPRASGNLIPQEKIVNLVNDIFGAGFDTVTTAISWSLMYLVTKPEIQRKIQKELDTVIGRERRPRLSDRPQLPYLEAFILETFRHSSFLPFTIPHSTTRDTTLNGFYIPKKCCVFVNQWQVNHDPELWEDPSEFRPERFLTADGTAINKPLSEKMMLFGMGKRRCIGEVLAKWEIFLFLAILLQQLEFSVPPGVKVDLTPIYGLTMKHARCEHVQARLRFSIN
In short: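 Signal from luciferin formed by CYP1A2 from a proluciferin substrate is read as luminescence, expressed in relative luminescence units. Compounds sit with enzyme 10 min, NADPH-driven reaction runs 1 h, all at room temperature.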

SMILES | activity change, negative = inhibition | Potency
C[C@H](N)[C@H](O)c1cccc(O)c1 | 10.2% (inactive) | 
NC(CO)C(=O)NNCc1ccc(O)c(O)c1O (stereo not drawn) | -2.45% (inactive) | 
Oc1cn2c(n1)Nc1ccc(Cl)c(Cl)c1C2 |  | 2.81 µM (active)
CCCCN | -25.9% (inactive) | 
N[C@@H](COP(=O)(O)O)C(=O)O | 6.27% [at 23.6 µM] (inactive) | 
CCN(C)C(=O)Oc1cccc([C@H](C)N(C)C)c1 | -14% (inactive) | 
CCCC/C=C/C=C\C=O | -14.2% [at 115 µM] (inactive) | 
CC(=O)NCc1c(I)c(NC(C)=O)c(I)c(C(=O)O)c1I | -26.2% (inactive) | 
Cc1ccc(C=O)cc1C |  | 35.6 µM (active)
CCOC(=O)/C=C/c1ccccc1 |  | 35.6 µM (active)
CCO[Si](CCCS)(OCC)OCC | -25.7% [at 115 µM] (inactive) | 
CC(C)(C)c1nnc(NS(=O)(=O)c2ccc(N)cc2)s1 | 13.9% (inactive) | 
Cc1ccccc1OCC(O)CO (stereo not drawn) |  | 27.5 µM (active)
Cc1cccc2nccnc12 | -14.6% [at 115 µM] (inactive) | 
CC(C)(C)OC(=O)c1ccc(O)cc1 |  | 31.7 µM (active)
CC(C)=O | -4% [at 115 µM] (inactive) | 
O=C(NCCc1c[nH]c2ccccc12)c1cccnc1 |  | 12.9 µM (active)

molecular target: Voltage-gated inwardly rectifying potassium channel KCNH2 (Homo sapiens) (UniProt Q12809); experiment: Human Ether-a-go-go-Related Gene (hERG) channel small molecule antagonists: fluorescence cell-based qHTS assay (AID 1671200); conditions: hERG-U2OS cells, FluxOR thallium flux fluorescence; series mostly up to 76.8 µM; activity change, negative = inhibition: at the top concentration;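 further: hERG-expressing U2OS cells given a thallium stimulus after FluxOR II dye loading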
Sequence (Q12809 whole entry, looked up): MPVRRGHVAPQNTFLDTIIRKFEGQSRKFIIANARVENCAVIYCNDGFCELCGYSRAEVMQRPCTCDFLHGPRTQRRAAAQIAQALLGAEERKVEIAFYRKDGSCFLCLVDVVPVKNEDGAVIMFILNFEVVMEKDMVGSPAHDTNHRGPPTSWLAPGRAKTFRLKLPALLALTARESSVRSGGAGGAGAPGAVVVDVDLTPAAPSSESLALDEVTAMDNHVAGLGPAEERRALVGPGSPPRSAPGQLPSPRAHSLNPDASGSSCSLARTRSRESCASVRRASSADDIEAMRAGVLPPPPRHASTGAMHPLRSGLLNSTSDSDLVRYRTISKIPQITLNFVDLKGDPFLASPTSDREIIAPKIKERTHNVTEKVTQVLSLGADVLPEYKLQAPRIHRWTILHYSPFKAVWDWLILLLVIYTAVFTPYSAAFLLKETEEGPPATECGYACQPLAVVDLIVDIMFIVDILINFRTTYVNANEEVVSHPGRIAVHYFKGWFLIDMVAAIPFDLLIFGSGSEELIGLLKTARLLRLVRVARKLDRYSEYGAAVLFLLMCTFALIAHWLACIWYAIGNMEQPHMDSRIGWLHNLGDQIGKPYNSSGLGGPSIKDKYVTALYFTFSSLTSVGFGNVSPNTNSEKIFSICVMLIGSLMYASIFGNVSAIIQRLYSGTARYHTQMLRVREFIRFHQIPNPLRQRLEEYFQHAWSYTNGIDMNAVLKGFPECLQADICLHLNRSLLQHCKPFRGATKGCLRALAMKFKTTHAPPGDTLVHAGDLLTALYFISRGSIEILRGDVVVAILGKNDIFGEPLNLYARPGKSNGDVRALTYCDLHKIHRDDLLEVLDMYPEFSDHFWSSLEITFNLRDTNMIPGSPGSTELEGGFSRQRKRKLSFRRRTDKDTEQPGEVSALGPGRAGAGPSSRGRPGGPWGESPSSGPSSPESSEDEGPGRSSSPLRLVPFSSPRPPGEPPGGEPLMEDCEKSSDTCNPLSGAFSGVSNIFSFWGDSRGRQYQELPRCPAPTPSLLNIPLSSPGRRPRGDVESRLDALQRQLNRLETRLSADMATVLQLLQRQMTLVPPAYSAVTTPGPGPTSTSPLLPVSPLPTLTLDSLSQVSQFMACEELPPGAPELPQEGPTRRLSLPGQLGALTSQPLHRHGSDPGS
In short: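 Thallium served as the potassium surrogate; its influx into dye-loaded U2OS cells carrying the channel was measured by fluorescence over 2 min.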

SMILES | activity change, negative = inhibition
C[C@H](N)[C@H](O)c1cccc(O)c1 | 3.1% [at 35.3 µM] (inactive)
NC(CO)C(=O)NNCc1ccc(O)c(O)c1O (stereo not drawn) | 1.53% [at 35.3 µM] (inactive)
Oc1cn2c(n1)Nc1ccc(Cl)c(Cl)c1C2 | -1.03% [at 15.8 µM] (inactive)
NCCN1CCOCC1 | 1.55% (inactive)
COc1ccc(OC)c(Cl)c1 | 1.68% (inactive)
CCCCN | 0.264% [at 35.3 µM] (inactive)
O=C(NCC(O)CO)c1c(I)c(C(=O)NCC(O)CO)c(I)c(N(CCO)C(=O)CO)c1I (stereo not drawn) | 1.79% [at 35.3 µM] (inactive)
CCCCCCN | -5.12% (inactive)
CCOC(=O)CC(=O)c1ccccc1 | 2.08% (inactive)
N[C@@H](COP(=O)(O)O)C(=O)O | 2.29% [at 15.8 µM] (inactive)
CCN(C)C(=O)Oc1cccc([C@H](C)N(C)C)c1 | 5% [at 35.3 µM] (inactive)
CC1=C(C(=O)O)N2C(=O)[C@@H](NC(=O)[C@H](N)c3ccc(O)cc3)[C@H]2SC1 | 2.46% [at 35.3 µM] (inactive)
CCCCNc1ccc(C(=O)OCCN(C)C)cc1 | 0.348% [at 35.3 µM] (inactive)
CCCC/C=C/C=C\C=O | -5.57% (inactive)
O=C1c2ccccc2C(=O)N1CCl | 0.353% (inactive)
CC(=O)NCc1c(I)c(NC(C)=O)c(I)c(C(=O)O)c1I | 1.26% [at 35.3 µM] (inactive)
Cc1ccc(C=O)cc1C | 9.96% (inactive)

SMILES | activity change, negative = inhibition
COCCOC(=O)C1=C(C)NC(C)=C(C(=O)OC(C)C)C1c1cccc([N+](=O)[O-])c1 (stereo not drawn) | 2.22% [at 35.3 µM] (inactive)
CCOC(=O)/C=C/c1ccccc1 | 7.75% (inactive)
CCO[Si](CCCS)(OCC)OCC | 5.69% (inactive)
CCC(C)NC(N)=O (stereo not drawn) | 3.44% (inactive)
CC(C)NCC(O)COc1cccc2[nH]ccc12 (stereo not drawn) | -6.02% [at 35.3 µM] (inactive)
CC(C)(C)c1nnc(NS(=O)(=O)c2ccc(N)cc2)s1 | 4.75% [at 35.3 µM] (inactive)
O=C(O)c1cc(Br)c(O)c(Br)c1 | -0.752% (inactive)
Cc1ccccc1OCC(O)CO (stereo not drawn) | 12.5% [at 35.3 µM] (inactive)
Cc1cccc2nccnc12 | 7.15% (inactive)
O=P(O)(O)OP(=O)(O)O | 3.89% (inactive)
Cc1cc(NC(=O)C2=C(O)c3ccccc3S(=O)(=O)N2C)no1 | -2.56% [at 35.3 µM] (inactive)
O=S(=O)(O)CCN1CCN(CCO)CC1 | 2.21% (inactive)
CC(C)(C)OC(=O)c1ccc(O)cc1 | 0.349% (inactive)
C=C(C)C(=O)OCC(C)(C)COC(=O)C(=C)C | -4.27% (inactive)
N[C@@H](CCC(=O)N[C@@H](CS)C(=O)NCC(=O)O)C(=O)O | 7.2% [at 15.8 µM] (inactive)
CC(C)=O | 0.0144% (inactive)
O=C(NCCc1c[nH]c2ccccc12)c1cccnc1 | 3.56% [at 35.3 µM] (inactive)
